“And” between values parts separate entries of the source, which are not always exact repeats. Equal entries are not always repeated. Records with an inconclusive call do not appear. Where a structure was tested more than once in an assay, its records may differ in their call. The source made the active and inactive calls. The calls were made as follows, unless noted: active = hit-call score of the fitted dose curve at least 0.9, where 1 is the maximum; inconclusive = response in the unintended direction; inactive = score below 0.9.

The target of experiment [1] is human Dopamine Transporter (DAT), SLC6A3 (gene 6531) (UniProt Q01959). As to the kind of experiment: NVS_TR_hDAT: NovaScreen (NVS) Transporter Assay for human Dopamine Transporter (DAT) (AID 2283374).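 Also: activity means loss of bound radioligand signal relative to DMSO.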 The method, boiled down:
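hDAT membranes + tritiated/iodinated radioligand, competitive displacement; 1 h; filter scintillation readout. Single conc 25 uM (duplicate), then conc-response for actives. DMSO = negative control.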

Experiment [2] has as its target human Norepinephrine Transporter (NET), SLC6A2 (gene 6530) (UniProt P23975). Nature of the experiment: NVS_TR_hNET: NovaScreen (NVS) Transporter Assay for human Norepinephrine Transporter (NET) (AID 2283377).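 Also: cell-free membrane protein extracted from CHO cells expressing human NET.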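 As to AC50: displacement of radioligand from human NET seen as loss of scintillation signal.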 Put shortly:
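CHO cell extracts expressing the transporter; tritiated or iodinated tracer displaced competitively; filtration plus scintillation readout at 1 h. Single-point duplicates at 25 uM, concentration series for follow-up; activity = signal drop relative to DMSO.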

Experiment [3] concerns the target mouse Estrogen Receptor alpha (Era), Esr1 (gene 13982) (UniProt P19785). Nature of the experiment: NVS_NR_mERa: NovaScreen (NVS) Nuclear Receptor Binding Assay for mouse Estrogen Receptor alpha (Era) (AID 2283378).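 Also: hit means loss of bound radioligand signal relative to DMSO.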 Put shortly: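 Test chemicals competed against a specific radioligand for binding to cell-free mouse Era. Duplicate wells at 25 uM were read 18 hours later by filter-based radiodetection, with loss of signal against DMSO scored as activity.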

Experiment [4] has as its target Estrogen receptor beta (Homo sapiens) (UniProt Q92731). Nature of the experiment: OT_ER_ERbERb_1440: Odyssey Thera (OT) 24-hour HEK293T Protein-Complementation Assay for Estrogen Receptor-beta/-beta Homodimer (AID 2283380).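 Also: scored as signal increase over DMSO baseline for both agonists and antagonists.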 Put shortly: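 HEK293T cells stably expressing ER beta LBD (aa 310-547) homodimer fragment-complementation reporter, dosed 24 h. Cells formaldehyde-fixed, Draq5-stained; gain in nuclear (agonist) or nuclear plus cytoplasmic (antagonist) fluorescence versus DMSO read by laser scanning cytometry.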

In experiment [5] the target is Estrogen receptor (Homo sapiens) (UniProt P03372). As to the kind of experiment: OT_ERa_GFPERaERE_0480: Odyssey Thera (OT) 8-hour HeLa Transcription Induction Assay for Estrogen Receptor (AID 2283381; active = hit-call score of the fitted dose curve at least 0.9, where 1 is the maximum; inactive = score below 0.9). Put shortly:
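An 8 h HeLa transcription-induction format with a GFP reporter under ERE control, read by fluorescence microscopy; single endpoint fitted positively with DMSO as baseline.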

Experiment [6] shares this target. As to the kind of experiment: OT_ERa_GFPERaERE_0120: Odyssey Thera (OT) 2-hour HeLa Transcription Induction Assay for Estrogen Receptor (AID 2283382). The method, boiled down:
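Two-hour compound treatment of HeLa cells preceded microscopy imaging of an inducible fluorescent reporter. Image-based quantification gave one endpoint, analysed for signal increase relative to DMSO controls.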

In experiment [7] the target is Agonist Androgen Response Element (ARE), AR (gene 367) (UniProt P10275). As to the kind of experiment: OT_AR_ARELUC_AG_1440: Odyssey Thera (OT) 24-hour CHO-K1 Luciferase Assay for Agonist Androgen Response Element (ARE) (AID 2283379). Put shortly: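 Gain-of-signal reporter endpoint: cells (CHO-K1, hamster) are treated 24 h, luciferin/ATP reagent added, and luminescence compared with DMSO baseline.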

Experiment [8] concerns the target Norway rat Vesicular Monoamine Transporter (VMAT2), neurotransmitter transporter, Slc18a2 (gene 25549) (UniProt Q01827). Nature of the experiment: NVS_TR_rVMAT2: NovaScreen (NVS) Transporter Assay for Norway rat Vesicular Monoamine Transporter (VMAT2), neurotransmitter transporter (AID 2283376).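 Also: actives lower the bound radioligand signal below the DMSO level.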 The method, boiled down:
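Filter-based scintillation counting of radioligand bound to rat forebrain-derived VMAT2 protein, cell-free, 1 h post-dose. Signal loss relative to DMSO control scored; single-concentration duplicate screen (25 uM) followed by concentration-response testing of actives.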

The test system of experiment [9] is rat Norepinephrine Transporter (NET), gene 83511. As to the kind of experiment: NVS_TR_rNET: NovaScreen (NVS) Transporter Assay for rat Norepinephrine Transporter (NET) (AID 2283373). Put shortly: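 Competitive radioligand displacement at the rat NET using forebrain membrane preparations, 1 h incubation, filter-based scintillation readout. Primary testing in duplicate at a single 25 uM concentration; confirmed actives retested across concentrations.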

The target in experiment [10] is rat Serotonin Transporter (SERT), Slc6a4 (gene 25553) (UniProt P31652). As to the kind of experiment: NVS_TR_rSERT: NovaScreen (NVS) Transporter Assay for rat Serotonin Transporter (SERT) (AID 2283375). Put shortly:
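Steps: rat forebrain membranes dosed with chemical (25 uM duplicate primary; concentration series for actives); 1 h incubation; labelled ligand bound, filtered, counted by scintillation. Activity scored as signal loss vs DMSO.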

Sequence of Norway rat Vesicular Monoamine Transporter (VMAT2), neurotransmitter transporter, Slc18a2 (gene 25549) (Q01827 whole entry, looked up): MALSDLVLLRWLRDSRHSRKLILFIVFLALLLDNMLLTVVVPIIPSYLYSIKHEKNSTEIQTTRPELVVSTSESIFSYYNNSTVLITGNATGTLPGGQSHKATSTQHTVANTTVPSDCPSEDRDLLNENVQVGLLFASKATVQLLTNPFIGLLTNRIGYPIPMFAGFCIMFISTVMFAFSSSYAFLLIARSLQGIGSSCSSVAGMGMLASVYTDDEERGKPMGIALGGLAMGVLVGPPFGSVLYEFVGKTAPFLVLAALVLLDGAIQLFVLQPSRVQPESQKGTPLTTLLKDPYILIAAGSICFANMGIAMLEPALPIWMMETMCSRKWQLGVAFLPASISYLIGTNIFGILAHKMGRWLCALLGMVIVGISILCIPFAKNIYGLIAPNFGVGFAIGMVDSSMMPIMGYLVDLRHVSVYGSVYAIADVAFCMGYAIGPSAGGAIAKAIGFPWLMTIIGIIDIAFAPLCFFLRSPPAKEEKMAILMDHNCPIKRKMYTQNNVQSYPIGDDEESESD
Sequence of Agonist Androgen Response Element (ARE), AR (gene 367) (P10275 whole entry, looked up): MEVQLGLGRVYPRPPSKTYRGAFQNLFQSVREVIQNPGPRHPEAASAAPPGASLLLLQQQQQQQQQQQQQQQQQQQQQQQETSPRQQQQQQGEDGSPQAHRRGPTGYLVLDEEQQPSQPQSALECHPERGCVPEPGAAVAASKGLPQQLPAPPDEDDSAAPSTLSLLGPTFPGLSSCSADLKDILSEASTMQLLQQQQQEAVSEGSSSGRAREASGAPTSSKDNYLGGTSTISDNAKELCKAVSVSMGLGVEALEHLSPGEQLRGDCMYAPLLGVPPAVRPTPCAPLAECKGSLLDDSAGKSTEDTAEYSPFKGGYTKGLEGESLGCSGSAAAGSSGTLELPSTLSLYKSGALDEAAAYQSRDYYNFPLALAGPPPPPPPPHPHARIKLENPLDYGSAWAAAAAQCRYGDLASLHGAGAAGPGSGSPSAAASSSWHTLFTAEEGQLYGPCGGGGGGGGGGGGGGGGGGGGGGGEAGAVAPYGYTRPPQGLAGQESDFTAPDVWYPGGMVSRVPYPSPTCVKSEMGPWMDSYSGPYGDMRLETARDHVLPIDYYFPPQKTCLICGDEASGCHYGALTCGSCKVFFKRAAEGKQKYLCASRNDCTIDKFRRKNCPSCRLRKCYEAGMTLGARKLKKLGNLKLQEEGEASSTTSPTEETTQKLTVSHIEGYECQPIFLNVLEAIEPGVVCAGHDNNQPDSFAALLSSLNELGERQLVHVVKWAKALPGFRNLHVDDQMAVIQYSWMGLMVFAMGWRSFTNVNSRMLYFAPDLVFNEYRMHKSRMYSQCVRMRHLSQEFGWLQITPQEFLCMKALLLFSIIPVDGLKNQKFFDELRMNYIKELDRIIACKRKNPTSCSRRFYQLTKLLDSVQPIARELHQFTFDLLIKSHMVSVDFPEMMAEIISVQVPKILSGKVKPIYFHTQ
Sequence of mouse Estrogen Receptor alpha (Era), Esr1 (gene 13982) (P19785 whole entry, looked up): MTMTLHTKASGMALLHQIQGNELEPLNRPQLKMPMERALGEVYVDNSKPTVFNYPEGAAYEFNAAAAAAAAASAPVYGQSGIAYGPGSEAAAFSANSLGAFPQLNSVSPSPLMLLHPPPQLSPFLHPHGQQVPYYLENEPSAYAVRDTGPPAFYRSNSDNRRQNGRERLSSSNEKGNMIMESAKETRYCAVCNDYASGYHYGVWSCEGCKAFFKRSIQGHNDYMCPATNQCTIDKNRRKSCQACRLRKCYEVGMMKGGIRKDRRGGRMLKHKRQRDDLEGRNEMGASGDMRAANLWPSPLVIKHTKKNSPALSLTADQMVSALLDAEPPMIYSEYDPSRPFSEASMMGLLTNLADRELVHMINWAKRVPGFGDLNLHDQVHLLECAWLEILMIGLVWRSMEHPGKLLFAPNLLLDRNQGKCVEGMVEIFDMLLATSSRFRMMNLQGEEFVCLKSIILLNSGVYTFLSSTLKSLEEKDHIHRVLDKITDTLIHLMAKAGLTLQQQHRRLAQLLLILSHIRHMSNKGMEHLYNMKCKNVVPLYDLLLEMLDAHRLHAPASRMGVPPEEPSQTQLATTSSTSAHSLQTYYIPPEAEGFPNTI
Sequence of rat Serotonin Transporter (SERT), Slc6a4 (gene 25553) (P31652 whole entry, looked up): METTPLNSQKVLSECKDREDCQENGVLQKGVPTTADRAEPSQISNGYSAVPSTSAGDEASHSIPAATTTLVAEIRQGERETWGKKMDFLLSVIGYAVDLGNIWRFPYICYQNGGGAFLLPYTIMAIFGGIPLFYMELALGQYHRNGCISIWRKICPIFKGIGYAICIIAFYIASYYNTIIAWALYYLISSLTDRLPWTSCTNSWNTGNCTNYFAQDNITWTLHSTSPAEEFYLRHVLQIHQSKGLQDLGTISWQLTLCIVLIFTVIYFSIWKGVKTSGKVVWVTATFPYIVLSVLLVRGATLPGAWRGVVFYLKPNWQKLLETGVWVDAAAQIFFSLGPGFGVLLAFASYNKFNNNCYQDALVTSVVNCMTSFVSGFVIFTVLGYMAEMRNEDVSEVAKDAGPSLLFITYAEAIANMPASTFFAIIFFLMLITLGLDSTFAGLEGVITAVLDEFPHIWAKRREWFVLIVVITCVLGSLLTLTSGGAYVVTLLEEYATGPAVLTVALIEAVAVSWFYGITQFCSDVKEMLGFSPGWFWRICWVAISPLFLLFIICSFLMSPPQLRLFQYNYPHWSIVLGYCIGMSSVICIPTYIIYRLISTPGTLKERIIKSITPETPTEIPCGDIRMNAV
Sequence of human Dopamine Transporter (DAT), SLC6A3 (gene 6531) (Q01959 whole entry, looked up): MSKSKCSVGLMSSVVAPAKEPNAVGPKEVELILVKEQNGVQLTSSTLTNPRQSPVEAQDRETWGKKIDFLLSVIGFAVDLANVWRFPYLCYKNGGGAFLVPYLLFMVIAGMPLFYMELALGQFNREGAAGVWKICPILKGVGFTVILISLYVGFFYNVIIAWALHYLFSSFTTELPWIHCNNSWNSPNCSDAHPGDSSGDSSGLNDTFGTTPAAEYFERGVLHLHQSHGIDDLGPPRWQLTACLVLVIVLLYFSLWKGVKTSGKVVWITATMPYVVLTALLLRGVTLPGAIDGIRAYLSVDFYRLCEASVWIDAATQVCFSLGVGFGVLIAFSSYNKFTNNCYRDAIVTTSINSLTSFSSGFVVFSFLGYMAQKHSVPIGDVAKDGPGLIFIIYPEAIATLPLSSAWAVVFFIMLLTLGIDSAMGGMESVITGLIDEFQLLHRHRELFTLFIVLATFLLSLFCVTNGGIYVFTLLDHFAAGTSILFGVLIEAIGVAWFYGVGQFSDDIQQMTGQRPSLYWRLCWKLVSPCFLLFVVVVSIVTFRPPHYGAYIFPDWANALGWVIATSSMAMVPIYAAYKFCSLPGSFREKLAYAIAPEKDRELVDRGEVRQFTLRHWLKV
Sequence of Estrogen receptor beta (Homo sapiens) (Q92731 whole entry, looked up, the tested form may be a part): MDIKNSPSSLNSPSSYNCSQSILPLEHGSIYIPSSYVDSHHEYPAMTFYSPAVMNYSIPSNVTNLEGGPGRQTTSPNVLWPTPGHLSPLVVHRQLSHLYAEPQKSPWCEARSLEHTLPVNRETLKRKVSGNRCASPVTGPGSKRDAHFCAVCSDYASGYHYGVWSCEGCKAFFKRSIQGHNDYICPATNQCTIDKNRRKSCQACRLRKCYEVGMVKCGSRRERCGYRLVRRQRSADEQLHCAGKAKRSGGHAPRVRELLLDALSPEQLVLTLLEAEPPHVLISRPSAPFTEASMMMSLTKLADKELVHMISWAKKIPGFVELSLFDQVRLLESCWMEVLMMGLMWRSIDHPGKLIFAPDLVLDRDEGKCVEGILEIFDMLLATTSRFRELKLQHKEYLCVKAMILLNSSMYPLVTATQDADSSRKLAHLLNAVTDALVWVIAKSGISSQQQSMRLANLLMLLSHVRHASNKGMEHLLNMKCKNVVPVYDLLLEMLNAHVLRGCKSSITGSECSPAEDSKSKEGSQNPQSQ
Sequence of Estrogen receptor (Homo sapiens) (P03372 whole entry, looked up): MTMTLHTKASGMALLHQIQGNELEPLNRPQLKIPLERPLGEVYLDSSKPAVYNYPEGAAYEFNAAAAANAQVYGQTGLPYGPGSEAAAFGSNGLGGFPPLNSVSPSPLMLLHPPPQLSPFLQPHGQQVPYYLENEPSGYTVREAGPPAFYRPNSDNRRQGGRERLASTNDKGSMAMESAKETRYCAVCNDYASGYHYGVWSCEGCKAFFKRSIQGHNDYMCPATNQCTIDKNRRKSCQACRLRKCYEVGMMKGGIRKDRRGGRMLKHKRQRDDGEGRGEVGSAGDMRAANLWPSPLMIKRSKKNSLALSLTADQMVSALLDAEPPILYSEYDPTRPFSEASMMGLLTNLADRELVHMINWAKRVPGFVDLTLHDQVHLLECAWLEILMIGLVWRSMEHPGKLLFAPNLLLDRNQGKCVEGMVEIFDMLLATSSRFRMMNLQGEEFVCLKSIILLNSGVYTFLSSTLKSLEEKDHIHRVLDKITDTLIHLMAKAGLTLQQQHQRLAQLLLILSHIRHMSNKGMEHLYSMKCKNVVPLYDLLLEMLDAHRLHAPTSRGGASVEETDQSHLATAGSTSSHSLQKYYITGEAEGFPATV
Sequence of human Norepinephrine Transporter (NET), SLC6A2 (gene 6530) (P23975 whole entry, looked up): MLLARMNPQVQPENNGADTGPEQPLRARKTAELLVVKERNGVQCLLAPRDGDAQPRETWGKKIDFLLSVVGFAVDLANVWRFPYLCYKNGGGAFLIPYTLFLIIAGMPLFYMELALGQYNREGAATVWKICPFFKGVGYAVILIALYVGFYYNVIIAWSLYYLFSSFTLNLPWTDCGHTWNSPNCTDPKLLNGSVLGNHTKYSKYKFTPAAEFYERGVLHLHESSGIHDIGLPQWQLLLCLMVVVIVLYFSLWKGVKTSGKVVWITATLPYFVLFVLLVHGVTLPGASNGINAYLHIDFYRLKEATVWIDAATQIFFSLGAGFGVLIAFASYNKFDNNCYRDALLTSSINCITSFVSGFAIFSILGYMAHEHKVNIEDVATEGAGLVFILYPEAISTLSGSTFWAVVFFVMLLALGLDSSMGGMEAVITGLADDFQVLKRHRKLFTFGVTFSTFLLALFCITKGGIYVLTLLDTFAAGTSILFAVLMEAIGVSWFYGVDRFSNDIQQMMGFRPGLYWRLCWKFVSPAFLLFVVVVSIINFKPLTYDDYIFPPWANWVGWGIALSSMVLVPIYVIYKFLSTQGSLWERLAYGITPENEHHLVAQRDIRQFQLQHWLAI

As a reminder, the AC50 is the midpoint of the concentration-response curve, whichever way the signal moves. For `Nc1ccc(N=Nc2ccccc2)cc1`, the AC50 in experiment [1] is 2.24 µM (active); in experiment [2] it was 9.76 µM (active); in experiment [4], 35.6 µM (active). The result in experiment [3], in experiment [5] and in experiment [6] was inactive.
For `O=C1CCCO1`, the compound was classed as inactive in experiment [7] and in experiment [4].
For the compound `Nc1ccc(Cl)cc1N`, the AC50 in [2] was 38.9 µM (active). Moreover, the compound was called inactive in experiment [7].
As for `Cc1cccc(N)c1N`, in experiment [2], the AC50 was 5.57 µM (active). For the same compound, the compound was classed as inactive in [4].
As to `CC(C)(OOC(C)(C)c1ccccc1)c1ccccc1`, the result in experiment [8] and in experiment [7] was inactive. Besides, the AC50 in experiment [4] was 9.59 µM (active).
Consider `O=C(N[C@H](c1ccccc1)[C@@H]1CN2CCC1CC2)c1c(Cl)ccc(C(F)(F)F)c1Cl`, for which the AC50 in experiment [9] was 26.4 µM (active); in [1], 23.1 µM (active); in [10] it was 0.359 µM (active); in experiment [2], 13.3 µM (active). Further, in experiment [4], the outcome was inactive.
With `Nc1ccc(Oc2ccc(N)cc2)cc1`, the AC50 in experiment [1] is 3.25 µM (active). Also, in experiment [4], the outcome was inactive.
For `C[C@]12C=CC3=C4CCC(=O)C=C4CC[C@H]3[C@@H]1CC[C@@H]2O`, the AC50 in experiment [10] is 5.68 µM (active); in [8] it was 13.3 µM (active); in experiment [3] it was 3.65 µM (active) and 4.59 µM (active) and 7.64 µM (active); in experiment [7], 210 nM (active) and 213 nM (active) and 2.53 nM (active). Besides, the outcome in experiment [3] and in [4] was inactive.
`O=[N+]([O-])C(Br)(CO)CO`: the call in experiment [2], in experiment [4] and in experiment [5] was inactive.
`Nc1ccc([N+](=O)[O-])cc1`: the compound was classed as inactive in experiment [2], in [7] and in [4].
Consider `Cn1cc(-c2ccccc2)c(=O)c(-c2cccc(C(F)(F)F)c2)c1`, for which the AC50 in [1] was 16.5 µM (active). Moreover, the compound was called inactive in experiment [5] and in [6].
On to `CC(C)N(Cc1ccccc1)C(=O)C(C)(C)C`, for which the AC50 in experiment [1] was 6.52 µM (active); in experiment [4], 41.5 µM (active). In experiment [7], the result was inactive.
Take `C=CCc1ccc2c(c1)OCO2`: the compound was classed as inactive in experiment [8] and in experiment [4].
For the compound `CCCCCOC(=O)c1ccccc1C(=O)OCCCCC`, the compound was classed as inactive in experiment [3] and in experiment [4]. The AC50 in [5] is 13 µM (active); in experiment [6] it was 12.1 µM (active).
Consider `CCCCOC(=O)c1ccccc1C(=O)OCc1ccccc1`, for which, in [8], the compound was classed as inactive. In addition, the AC50 in experiment [4] is 12.9 µM (active).
As to `CC(C)(C)C(O)(CCc1ccc(Cl)cc1)Cn1cncn1` (centres undefined), the AC50 was 4.04 µM (active) in [1] and 14.3 µM (active) in experiment [2].
As for `CC(C)(C)OOC(=O)c1ccccc1`, the result in [2] and in experiment [4] was inactive.
As to `Nc1ccc(Cc2ccc(N)cc2)cc1`, in experiment [9], the result was inactive. For the same compound, the AC50 in [1] is 9.3 µM (active).
Turning to `O=C(Nc1ccccc1)c1ccccc1I`, the AC50 in [2] is 11.2 µM (active). In addition, the compound was called inactive in experiment [4], in [5] and in experiment [6].
`Cc1cc(N=Nc2ccccc2C)ccc1N`: the figures for the AC50 in experiment [1], in experiment [2] and in experiment [4] were 17.4 µM (active), 12.4 µM (active) and 12.2 µM (active), respectively.
Regarding `CCC[CH2][Sn]([Cl])([CH2]CCC)[CH2]CCC`, the AC50 is 14.4 µM (active) in experiment [9], 3.59 µM (active) in experiment [1], 8.54 µM (active) in [10] and 0.361 µM (active) in experiment [2]. For the same compound, the outcome in experiment [3], in experiment [5] and in [6] was inactive.
Take `CCC(C)c1ccc(O)cc1` (centres undefined): the result in [9] and in [8] was inactive. In addition, the results for the AC50 in experiment [1], in [2] and in experiment [4] were 4.96 µM (active), 9.53 µM (active) and 28.2 µM (active), respectively.
As to `[Cl-].[Cl-].[Hg+2]`, the concentration at half-maximal activity (AC50) in experiment [1] is 25 µM (active); in experiment [10] it was 25 µM (active); in experiment [2] it was 0.372 µM (active); in experiment [5], 65.9 µM (active); in experiment [6], 21.5 µM (active). In addition, the compound was classed as inactive in experiment [4].
Take `CCOC(=O)[C@]1(c2ccccc2)Oc2ccccc2[C@@H]1N`: the AC50 in [9] is 5.35 µM (active); in experiment [1] it was 2.98 µM (active); in [10], 1.23 µM (active); in experiment [2] it was 1.56 µM (active). For the same compound, in experiment [4], the result was inactive.
`ClC1=C(Cl)[C@]2(Cl)[C@H]3[C@H]([C@@H]4C=C[C@H]3C4)[C@@]1(Cl)C2(Cl)Cl`: the compound was called inactive in experiment [3], in experiment [5] and in experiment [6].
As to `COC(=O)Nc1nc2ccccc2[nH]1`, the compound was classed as inactive in experiment [7] and in [4].

The record behind these values is PubChem BioAssay (EPA / NIEHS).
